Reference: PubChem BioAssay AID1159580 (chemical genetic matrix, 2015)
“And” between values parts separate entries of the source, which are not always exact repeats. Identical values can stand only once. In all, about 5,500 compounds went through this assay and about 2,000 (36%) were called active. Not shown: some 18% with an inconclusive outcome. Cut-off read from the data, not from the text of the source: active = normalized growth mostly below about 0.91 (no sharp cut-off); inconclusive = no clear call, values can overlap the other calls; inactive = mostly above about 0.92. Some of the results follow.

Test: chemical genetic growth profiling, strain panel (AID 1159580);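 note: tested at 20 µM; growth read once vehicle control cultures reached saturation at 30 °C; 1 = growth at the plate median or of vehicle wells; lower values mean less growth of the strain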
Conditions: S. cerevisiae deletion strains, growth OD

Measured: normalized growth

CCOC(=O)[C@H](CCc1ccccc1)N[C@@H](C)C(=O)N1Cc2ccccc2C[C@H]1C(=O)O
inactive: locus YAL021C, strain ccr4, stronger effect = lower value 0.993 | locus YAL026C, strain drs2, stronger effect = lower value 0.981 | locus YAL030W, strain snc1, stronger effect = lower value 1 | locus YBL061C, strain skt5, stronger effect = lower value 0.99 | locus YBR009C, strain hhf1, stronger effect = lower value 1.02 | locus YBR021W, strain FUR4, stronger effect = lower value 1.01 | locus YBR023C, strain chs3, stronger effect = lower value 0.984 | locus YBR171W, strain sec66, stronger effect = lower value 0.997 | locus YBR229C, strain ROT2, stronger effect = lower value 1 | locus YBR231C, strain swc5, stronger effect = lower value 1 | locus YBR279W, strain paf1, stronger effect = lower value 0.98 | locus YCL011C, strain gbp2, stronger effect = lower value 0.998 | locus YCL016C, strain dcc1, stronger effect = lower value 0.963 | locus YCL029C, strain bik1, stronger effect = lower value 1.01 | locus YCL061C, strain MRC1, stronger effect = lower value 1.01 | locus YCL069W, strain vba3, stronger effect = lower value 0.986 | locus YCR088W, strain abp1, stronger effect = lower value 1 | locus YDL005C, strain med2, stronger effect = lower value 1.01 | locus YDL035C, strain GPR1, stronger effect = lower value 1.02 | locus YDL040C, strain nat1, stronger effect = lower value 1 | locus YDL074C, strain BRE1, stronger effect = lower value 0.996 | locus YDL101C, strain DUN1, stronger effect = lower value 1.01 | locus YDL134C, strain PPH21, stronger effect = lower value 1 | locus YDL185W, strain tfp1, stronger effect = lower value 1.01 | locus YDL192W, strain arf1, stronger effect = lower value 1.01 | locus YDR001C, strain nth1, stronger effect = lower value 1 | locus YDR069C, strain doa4, stronger effect = lower value 1 | locus YDR101C, strain arx1, stronger effect = lower value 0.999 | locus YDR137W, strain rgp1, stronger effect = lower value 0.983 | locus YDR159W, strain sac3, stronger effect = lower value 0.964 | locus YDR162C, strain NBP2, stronger effect = lower value 1.01 | locus YDR195W, strain ref2 0.965 | locus YDR297W, strain sur2, stronger effect = lower value 1.01 | locus YDR318W, strain mcm21, stronger effect = lower value 1.01 | locus YDR334W, strain swr1, stronger effect = lower value 1.02 | locus YDR335W, strain msn5, stronger effect = lower value 0.984 | locus YDR388W, stronger effect = lower value 1.01 | locus YDR392W, strain spt3, stronger effect = lower value 0.931 | locus YDR502C, strain sam2, stronger effect = lower value 1.03 | locus YEL003W, strain gim4, stronger effect = lower value 1.02 | locus YEL037C, strain rad23, stronger effect = lower value 1.01 | locus YEL061C, strain CIN8 (second series), stronger effect = lower value 1.03 | locus YEL061C, strain CIN8, stronger effect = lower value 1.01 | locus YER015W, strain faa2, stronger effect = lower value 1.01 | locus YER016W, strain bim1, stronger effect = lower value 1.02 | locus YER110C, stronger effect = lower value 1.01 | locus YER111C, strain swi4, stronger effect = lower value 0.989 | locus YER155C, strain BEM2 (second series), stronger effect = lower value 1.06 | locus YER155C, strain BEM2, stronger effect = lower value 0.995 | locus YER167W, strain BCK2, stronger effect = lower value 1.01 | locus YFR010W, strain ubp6, stronger effect = lower value 0.998 | locus YGL078C, strain dbp3, stronger effect = lower value 1.01 | locus YGL086W, strain mad1, stronger effect = lower value 1 | locus YGL167C, strain pmr1, stronger effect = lower value 1 | locus YGL173C, strain kem1, stronger effect = lower value 0.993 | locus YGL227W, strain vid30, stronger effect = lower value 0.986 | locus YGL240W, strain doc1, stronger effect = lower value 1.02 | locus YGL248W, strain PDE1, stronger effect = lower value 1 | locus YGL253W, strain hxk2, stronger effect = lower value 0.926 | locus YGR078C, strain PAC10, stronger effect = lower value 1 | locus YGR135W, strain pre9, stronger effect = lower value 1.03 | locus YGR229C, strain SMI1, stronger effect = lower value 1.02 | locus YGR252W, strain gcn5, stronger effect = lower value 0.999 | locus YHR013C, strain ard1, stronger effect = lower value 0.953 | locus YHR027C, strain rpn1, stronger effect = lower value 1.01 | locus YHR030C, strain SLT2, stronger effect = lower value 1.01 and 0.988 | locus YHR079C, strain IRE1 (second series), stronger effect = lower value 1.01 | locus YHR079C, strain IRE1, stronger effect = lower value 0.976 | locus YHR094C, strain hxt1, stronger effect = lower value 1 | locus YHR129C, strain ARP1, stronger effect = lower value 1 | locus YHR142W, strain chs7, stronger effect = lower value 0.935 | locus YHR200W, strain rpn10, stronger effect = lower value 1.01 | locus YIL066C, strain RNR3, stronger effect = lower value 1.01 | locus YIL073C, strain SPO22, stronger effect = lower value 1.08 | locus YIL125W, strain kgd1, stronger effect = lower value 1 | locus YIR030C, strain dcg1, stronger effect = lower value 1.01 | locus YJL092W, strain hpr5, stronger effect = lower value 1.01 | locus YJL095W, strain BCK1 (second series), stronger effect = lower value 1.01 | locus YJL095W, strain BCK1, stronger effect = lower value 0.988 and 0.991 | locus YJL115W, strain asf1, stronger effect = lower value 1.01 | locus YJL129C, strain trk1, stronger effect = lower value 0.983 | locus YJL134W, strain LCB3, stronger effect = lower value 1.01 | locus YJL154C, strain vps35, stronger effect = lower value 1.02 | locus YJL164C, strain tpk1, stronger effect = lower value 1 | locus YJL166W, strain qcr8, stronger effect = lower value 1.03 | locus YJL168C, strain set2, stronger effect = lower value 1.01 | locus YJL187C, strain SWE1 (second series), stronger effect = lower value 1 | locus YJL187C, strain SWE1, stronger effect = lower value 1.01
